Compounds without any hit were thinned out: in the full panel of roughly 79,000, 15% have a hit. A number with no mark means an inactive call. Active and inactive are the calls of the source. No stated cut-off is given here; in the data, active means growth inhibition above about 70%; inactive means the rest.

A short description of assay [1]: NCI Yeast Anticancer Drug Screen. Data for the rad50 strain (AID 155).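 Further: 0% = growth of vehicle-only cultures of the same strain.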 To be noted: S. cerevisiae rad50 strain growth inhibition; at 50.0 µM; stronger effect = higher value. The essentials: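 Genetically altered yeast (DNA repair pathway); compound treatment; growth inhibition vs vehicle ctrl.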
Assay [2] in a line: NCI Yeast Anticancer Drug Screen. Data for the mec2-1 strain (AID 157). The note with it: S. cerevisiae mec2-1 strain, at 50.0 µM, stronger effect = higher value. The gist of the method:
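Each compound was tested on mec2-1 yeast, a strain altered in DNA damage repair or cell cycle control. Growth inhibition is reported relative to vehicle.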

Assay [3] can be described thus: NCI Yeast Anticancer Drug Screen. Data for the sgs1 mgt1 strain (AID 161).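 Further: 0% = growth of cultures given vehicle only.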 The note with it: S. cerevisiae sgs1 mgt1 strain, at 50.0 µM, stronger effect = higher value. The gist of the method: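 Genetically altered yeast, compound exposure, growth inhibition relative to vehicle.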
Assay [4] is described as follows: NCI Yeast Anticancer Drug Screen. Data for the cln2 rad14 strain (AID 165).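 Further: 0% = growth equal to vehicle treated cultures.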 The note with it: S. cerevisiae cln2 rad14 strain, at 50.0 µM, stronger effect = higher value. The essentials:
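Test compounds were added to cln2 rad14 yeast cultures; inhibition of growth was then determined by comparison with vehicle treatment.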

Assay [5] is described as follows: NCI Yeast Anticancer Drug Screen. Data for the bub3 strain (AID 167). To be noted: S. cerevisiae bub3 mutant strain, at 50.0 µM, stronger effect = higher value. The essentials: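 Yeast carrying a defined mutation is treated with each compound, and growth is compared with that of vehicle-exposed cells to give inhibition.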
Assay [6] in a line: NCI Yeast Anticancer Drug Screen. Data for the mlh1 rad18 strain (AID 175). To be noted: S. cerevisiae mlh1 rad18 strain growth inhibition; at 50.0 µM; stronger effect = higher value. The gist of the method: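 Inhibition values reflect reduced growth of mutant yeast versus vehicle-treated controls following compound exposure; the mutations affect DNA damage repair.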

For the compound `COc1ccc(/C=C2/N=C(c3ccccc3)OC2=O)cc1`, the growth inhibition in assay [1] was -2.75%; in assay [2], -8.35%; in assay [3], -0.3%; in assay [4], -28.9%; in assay [5], -1.75%; in assay [6], -6.8%.

Consider `O=C(O)CCCCC1CCCC1`, for which the growth inhibition in assay [1] is 43.4%; in assay [2] it was 8.3%; in assay [3], 12.2%; in assay [4] it was 5.25%; in assay [5] it was 18.5%; in assay [6], 56.4%.

As to `CCOC(=O)C(C(=O)OCC)C(=O)C(C)(C)C`, the growth inhibition in assay [1] was 25.8%; in assay [2], 0.3%; in assay [3], 0.7%; in assay [4] it was 11.2%; in assay [5] it was 30.5%; in assay [6] it was 18.9%.

With `O=C1C2Nc3ccccc3N=C2OC1c1ccc(Cl)c(Cl)c1` (stereo unspecified), the growth inhibition was 10.1% in assay [1]; -5.35% in assay [2]; 15.7% in assay [3]; 7% in assay [4]; -4.8% in assay [5]; 24.6% in assay [6].

For `Cc1ccnc(=O)[nH]1`, the growth inhibition in assay [1] is -2.45%; in assay [2], -0.2%; in assay [3], 11.8%; in assay [4], 8.45%; in assay [5], 1.75%; in assay [6], 29.9%.

On to `O/N=C1\CC2CC1C1CC3(CC3)C21` (stereo unspecified), for which the growth inhibition in assay [1] was -6.85%; in assay [2], -9.6%; in assay [3], -0.15%; in assay [4] it was -0.9%; in assay [5], -22.2%; in assay [6], 20.6%.

With `O=C([O-])C(=O)[N-]CCC[N-]C(=O)C(=O)[N-]CCC[N-]C(=O)C(=O)[O-].[Cu+2].[Cu+2].[Na+]`, the growth inhibition is -8.45% in assay [1]; -13.6% in assay [2]; 4.35% in assay [3]; -21.8% in assay [4]; -7.7% in assay [5]; 8.9% in assay [6].

Regarding `C=C1CN(CCc2ccccc2)C(=S)S1`, the growth inhibition was 55.6% in assay [1]; 19.1% in assay [2]; 22.4% in assay [3]; 3.65% in assay [4]; 1.35% in assay [5]; 11.4% in assay [6].

For `Cc1cc(Cc2cc(C)c(NC(=O)C(=O)C3CCC4=C(SC5C=CC=CC5N4)C3=O)c(C(C)C)c2)cc(C(C)C)c1NC(=O)C(=O)C1CCC2=C(SC3C=CC=CC3N2)C1=O` (stereo unspecified), the growth inhibition is -15.8% in assay [1]; -13.6% in assay [2]; -8.1% in assay [3]; 15.2% in assay [4]; 15.3% in assay [5]; -28.1% in assay [6].

With `NCCCNCCCCNCCCNCc1c2ccccc2c(CNCCCNCCCCNCCCN)c2ccccc12`, the growth inhibition in assay [1] was 90.7% (active); in assay [2], 93.1% (active); in assay [3], 93.2% (active); in assay [4] it was 91.9% (active); in assay [5], 91.8% (active); in assay [6], 90.8% (active).

As for `Clc1ccccc1C(Nc1ncccn1)Nc1ncccn1`, the growth inhibition was 11.1% in assay [1]; 15% in assay [2]; -8.05% in assay [3]; -0.25% in assay [4]; 41% in assay [5]; 13.1% in assay [6].

Regarding `C=CCOC(=O)NC(CCC(=O)O)C(=O)O` (stereo unspecified), the growth inhibition in assay [1] was 21.1%; in assay [2], -0.35%; in assay [3], 19.3%; in assay [4] it was 11%; in assay [5], 3.4%; in assay [6], 21%.

For `O=C(CP(c1ccccc1)c1ccccc1)c1cccc(C(=O)CP(c2ccccc2)c2ccccc2)c1`, the growth inhibition in assay [1] is -4.3%; in assay [2] it was -22.1%; in assay [3], -5.05%; in assay [4], -8.6%; in assay [5], -14.3%; in assay [6] it was -19.4%.

On to `CCN(Cc1ccc(CN(CC)C(=O)c2c(-c3ccccc3)noc2C)cc1)C(=O)c1c(-c2ccccc2)noc1C`, for which the growth inhibition in assay [1] was 13.6%; in assay [2], -8.1%; in assay [3], 5.1%; in assay [4] it was 17.8%; in assay [5], 0.2%; in assay [6], -13.6%.

Take `O=C(NNC1CCN(Cc2ccccc2)CC1)c1ccccc1`: the growth inhibition in assay [1] was 12.5%; in assay [2], -18%; in assay [3], 5.35%; in assay [4], 16.9%; in assay [5], 2.5%; in assay [6] it was 13.4%.

As to `NNC(=O)c1ccc2ccccc2c1O`, the growth inhibition in assay [1] is 17.4%; in assay [2], 14.8%; in assay [3], 17.1%; in assay [4], 0.05%; in assay [5], 22.1%; in assay [6], 49%.

As to `O=C(O)/C=C/C(=O)Nc1cccc(C(F)(F)F)c1`, the growth inhibition in assay [1] is -3.5%; in assay [2] it was 0.35%; in assay [3], -17.5%; in assay [4], -6.85%; in assay [5], -15.7%; in assay [6], -9.7%.

Turning to `CC(C)CCCC(C)C1CCC2(C)C3=C(CCC12C)C1(C)CCC(O)C(C)(C)C1CC3=O` (stereo unspecified), the growth inhibition in assay [1] was -0.35%; in assay [2], -0.5%; in assay [3], -18.6%; in assay [4], 1.85%; in assay [5], 2.1%; in assay [6], -5.45%.

In the case of `COc1cc2c(c(OC)c1OC)-c1c(cc3c(c1OC)OCO3)C1OC2C(C)C1C` (stereo unspecified) (tested in a mixture with another compound), the growth inhibition is -23.6% in assay [1]; -55% in assay [2]; -9% in assay [3]; -20.4% in assay [4]; -20.6% in assay [5]; -39.2% in assay [6].

As to `CCC(=O)c1nc(N)[nH]c1CC`, the growth inhibition is -36.7% in assay [1]; -21.6% in assay [2]; -12.1% in assay [3]; -44.3% in assay [4]; -3% in assay [5]; -6.45% in assay [6].

With `C/C(=N\NC(N)=O)c1cc2cc([N+](=O)[O-])ccc2oc1=O`, the growth inhibition in assay [1] is -2.2%; in assay [2] it was 23.6%; in assay [3] it was 16.1%; in assay [4], -7.85%; in assay [5] it was -12.6%; in assay [6], 8.5%.

(Values after PubChem BioAssay (NCI).)
